# Results: PubChem BioAssay (Tox21)
# Records with an inconclusive call do not appear. Unmarked numbers belong to inactive results. Calls follow the shape of the dose curve; as a rule, active = well fitted inhibition curve with a large enough effect in the signal ratio in the repeat runs (not every such curve was filed as active); inconclusive = weak or mixed curves, or effect the other way; inactive = no such curve, though single readings can be large or run the other way; the % refers to the signal ratio.
# Molecular target: Vitamin D3 receptor (Homo sapiens) (UniProt P11473)
# Sequence (P11473 whole entry, looked up): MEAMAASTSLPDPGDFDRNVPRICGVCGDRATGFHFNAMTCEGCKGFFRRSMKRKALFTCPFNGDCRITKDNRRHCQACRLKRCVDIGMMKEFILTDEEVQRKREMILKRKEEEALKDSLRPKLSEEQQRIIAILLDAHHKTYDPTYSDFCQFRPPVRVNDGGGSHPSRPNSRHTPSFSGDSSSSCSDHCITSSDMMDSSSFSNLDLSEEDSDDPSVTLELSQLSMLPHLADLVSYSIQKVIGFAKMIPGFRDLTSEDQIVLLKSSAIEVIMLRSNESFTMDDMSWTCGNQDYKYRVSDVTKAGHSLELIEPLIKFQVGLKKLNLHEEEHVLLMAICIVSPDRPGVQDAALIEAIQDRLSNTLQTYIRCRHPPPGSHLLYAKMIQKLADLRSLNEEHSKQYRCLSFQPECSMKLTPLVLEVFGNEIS
# Assay: qHTS assay to identify small molecule antagonists of the vitamin D receptor (VDR) signaling pathway (AID 743223)
# Conditions: VDR-UAS-bla HEK293T, beta-lactamase FRET ratio, 16 h; series mostly up to 61 µM; activity change, negative = inhibition: at the top concentration
# From the text: U.S. Tox21 Program National Center for Advancing Translational Sciences [NCATS] NIH Chemical Genomics Center [NCGC] U.S. Environmental Protection Agency [EPA] National Institutes of Environmental Health Sciences [NIEHS] National Toxicology Program [NTP] U.S. Food and Drug Administration [FDA] Tox21 Assay Overview: The vitamin D receptor (VDR), a member of nuclear hormone receptor superfamily, plays a critical role in calcium homeostasis and bone metabolism. It is also involved in cell differentiation and growth, and thrombogenicity.
# Tox21 Assay Protocol Summary: VDR-bla cells were dispensed at 2,000 cells/5 uL of assay medium per well into black wall/clear-bottom 1536-well plates using a Multidrop Combi (Thermo Fisher Scientific, Waltham, MA) dispenser. After the assay plates were incubated at a 37C and 5% CO2 for 4 h, 23 nL of compounds dissolved in DMSO, positive controls or DMSO only was transferred to the assay plate by a Pintool station (Kalypsys, San Diego, CA), followed by addition of 1 uL of 1alpha, 25-Dihydroxy Vitamin D3 (3 nM, final concentration in the wells) using a Bioraptr Flying Reagent Dispenser (FRD) workstation (Beckman Coulter, Indianapolis, IN). The plates were incubated at 37C and 5% CO2 for 16 h, and then 1 uL of LiveBLAzerTM B/G FRET substrate was added using a Bioraptr FRD. The plates were incubated at room temperature for 2 h and fluorescence intensity was measured by an Envision plate reader (PerkinElmer, Shelton, CT).
# % is scaled to controls: 0 for no effect and ±100 for the full control effect.
row,Compound,"activity change, negative = inhibition"
1,CN(C)C(C)(C)CO,13.1%
2,C/C(CC(C)C)=N\O,-1.31%
3,COC(C)(OC)OC,1.99%
4,Cc1ccc(C)c([N+](=O)[O-])c1,-2.03%
5,CC1(C)O[C@H]2CC(=O)OC[C@]23[C@H]2CC[C@@]4(C)[C@H](c5ccoc5)OC(=O)[C@H]5O[C@]54[C@]2(C)C(=O)C[C@@H]13,-5.27%
6,CC(=O)c1cc(C)oc1C,-12.3% [at 78.8 µM]
7,O=C(O)CCCCCC(=O)O,5.35% [at 78.8 µM]
8,CC(C)COC(=O)c1ccccc1,1.9%
9,CC1CC(=O)CC(C)(C)C1 (stereo not given),-13.1%
10,N#Cc1ccccc1O,3.91%
11,ONc1ccccc1,1.3% [at 78.8 µM]
12,CCC(=O)Oc1ccc2c(c1)CC[C@@H]1[C@@H]2CC[C@@]2(C)[C@H]1C[C@@H](OC(=O)CC)[C@@H]2OC(=O)CC,2.59%
13,Cc1c(N)cccc1Cl,-7.69%
14,CC(C)NC(=O)c1ccc(C=O)cc1,-5%
15,C=CCOC(=O)CCCCCC,7.06%
16,c1ccc(-c2nn[nH]n2)cc1,6.33%
17,CCCCCCCCCCCCCCCCCCOCCO,-11.1% [at 28.5 µM]
18,Cc1c(NC(=O)c2cccnc2)c(=O)n(-c2ccccc2)n1C,2.05%
19,CC1(C)CC(OC(=O)CCCCCCCCC(=O)OC2CC(C)(C)NC(C)(C)C2)CC(C)(C)N1,4% [at 28.5 µM]
20,COc1cc(/C=C/C(N)=O)cc(OC)c1OC,10.4%

row,Compound,"activity change, negative = inhibition"
1,Cc1ncc([N+](=O)[O-])n1CC(C)O (stereo not given),12.3%
2,COc1c2occc2c(OC)c2c(=O)cc(C)oc12,-9.7%
3,O=C1CCC(=O)N1Cl,-23.7%
4,CCN1CCCC1CN (stereo not given),4.03%
5,N[C@@H](Cc1ccc(O)cc1)C(=O)O,1.57% [at 6.95 µM]
6,CC(C)=CCC/C(C)=C/COC=O,10%
7,CCCc1ccc(O)cc1,13.7%
8,NCC1(Cc2noc(=O)[nH]2)CCCCC1,-7.92%
9,C[C@H]1[C@@H](c2ccccc2)NC(=O)N1C,-4.51% [at 78.8 µM]
10,CCCC(=O)Nc1ccc(OCC(O)CNC(C)C)c(C(C)=O)c1 (stereo not given),-1.66%
11,O=C1CCCCO1,0.737%
12,O=Cc1ccccc1Cl,-0.214%
13,Cc1ccc2c(c1)C(=O)c1ccccc1C2=O,-8.95%
14,CN1C[C@@H]2C[C@H]1CN2c1cc2c(cc1F)c(=O)c(C(=O)O)cn2C1CC1,1.53% [at 28.5 µM]
15,CCCCCCCCCOC(=O)c1ccccc1C(=O)OCCCCCCCCC,3.53%
16,O=C(O)c1cc2ccccc2nc1C(=O)O,-13.5%
17,CC(C)Cn1cnc2c1c(=O)n(C)c(=O)n2C,-6.88%
18,CC/C=C\CCOC(=O)c1ccccc1O,3.68%
19,Cc1cc(-c2ccccc2)nnc1NCCN1CCOCC1,3.65%
20,CC1(C)Cc2cccc(N)c2O1,6.53%
